Assay results published in PubChem BioAssay AID1851 (National Center for Advancing Translational Sciences (NCATS), 2009).
About 5,800 (36%) of roughly 16,000 compounds were called active. Not shown: some 23% with an inconclusive outcome. The call rests on the fitted dose curve; in most records, active means well fitted curve in the direction sought with a large enough effect; inconclusive means small, poorly fitted or top-dose-only effect, or effect the other way; inactive means no such curve, though single readings can be large or run the other way. This is one part of the list.

Biological target: Cytochrome P450 2C19 (Homo sapiens) (UniProt P33261)
Sequence (P33261 whole entry, looked up): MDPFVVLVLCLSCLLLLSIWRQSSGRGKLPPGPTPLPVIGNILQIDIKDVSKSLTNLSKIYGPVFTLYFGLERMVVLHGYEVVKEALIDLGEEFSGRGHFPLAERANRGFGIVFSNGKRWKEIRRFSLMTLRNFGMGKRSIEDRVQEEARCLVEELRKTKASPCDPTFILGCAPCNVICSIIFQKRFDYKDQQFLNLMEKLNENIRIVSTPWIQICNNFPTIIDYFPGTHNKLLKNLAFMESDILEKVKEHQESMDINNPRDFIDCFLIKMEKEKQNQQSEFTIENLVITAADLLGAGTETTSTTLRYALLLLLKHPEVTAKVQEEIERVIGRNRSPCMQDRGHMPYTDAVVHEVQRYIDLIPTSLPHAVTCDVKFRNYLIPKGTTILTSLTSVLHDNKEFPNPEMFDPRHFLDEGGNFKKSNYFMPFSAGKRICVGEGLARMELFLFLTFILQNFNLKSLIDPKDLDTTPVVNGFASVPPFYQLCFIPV
Assay: Cytochrome panel assay with activity outcomes
Details: recombinant CYP, pro-luciferin dealkylation, luminescence, p450-cyp2c19; series mostly up to 57.1 µM; activity, negative = inhibition: at the top concentration
On the % scale 0 is the no-effect control and ±100 the full control effect.

| Compound | activity, negative = inhibition | AC50 |
| --- | --- | --- |
| COc1ccc(CNc2nc(-c3ccc4c(c3)OCO4)nc3ccccc23)c(OC)c1 | – | 7.94 µM (active) |
| Cc1[nH]n2c(=O)c(C#N)c(-c3ccccc3)nc2c1-c1ccccc1 | 0.116% (inactive) | – |
| CS(=O)(=O)N1CCC2(CCN(Cc3ccncc3)CC2)CC1 | -33.9% (inactive) | – |
| Cn1c(CNS(=O)(=O)c2ccc(Cl)cc2)n[nH]c1=S | -15.7% (inactive) | – |
| COc1ccccc1CNc1ncnc2ccc(-c3ccc4c(c3)OCO4)cc12 | – | 3.16 µM (active) |
| N/C(=N\OC(=O)Cc1ccc(Cl)cc1)c1cccnc1 | – | 15.8 µM (active) |
| Cc1ccc(COn2c(-c3ccc(Cl)cc3)nc3ccc([N+](=O)[O-])cc32)cc1 | -21.9% (inactive) | – |
| CC1=CC(=O)C=CC1(C)C(Cl)(Cl)Cl (stereo not drawn) | – | 25.1 µM (active) |
| COc1cc(OC)c2nc(C)c3c(c2c1)N(c1ccc(O)cc1)CC3 | – | 14.1 µM (active) |
| CO[C@@H]1COC(=O)CC=C[C@@H](C)[C@@H]2C=C[C@H](O)[C@@H](COC(=O)[C@H](C)NC(=O)CC=C[C@H]1C)O2 | -12.2% [at 11.4 µM] (inactive) | – |
| CCOC(=O)/C(C#N)=C\N(C)C | -6.23% (inactive) | – |
| O=C(c1ccncc1)N1CCC2(CC1)CN(c1ccccc1)C2 | – | 0.316 µM (active) |
| COc1c(O[C@H]2O[C@@H](CO)[C@@H](O)[C@@H](O)[C@@H]2O)cc2c(c1OC)-c1ccc(SC)c(=O)cc1[C@H](NC(C)=O)CC2 | -33.1% [at 25.6 µM] (inactive) | – |
| Nc1ncnc2c1ncn2[C@@H]1CCCO1 | 14.6% (inactive) | – |
| O=[N+]([O-])c1ccc(C2CCCC/C2=N\OCc2cccc(F)c2)c([N+](=O)[O-])c1 (stereo not drawn) | – | 7.08 µM (active) |
| COc1cccc(Cn2c(=O)cnc3cnc(N4CCN(C)CC4)nc32)c1 | -43.5% (inactive) | – |
| COc1ccc(OC)c(-c2cc(C(=O)O)c3cc4ccccc4cc3n2)c1 | 2.46% [at 11.4 µM] (inactive) | – |
| C[C@H](c1ccccc1)N1C(=O)[C@H]2[C@@H]3[C@H](O)[C@H](O)CC(=O)[C@H]3CC[C@H]2C1=O | -0.855% [at 11.4 µM] (inactive) | – |
| Fc1ccc(-c2cnc(-c3cccs3)o2)cc1 | – | 6.31 µM (active) |
| CC1=NN(c2ccccc2)C(=O)/C1=C\N1CC(C)OC(C)C1 (stereo not drawn) | 19.4% (inactive) | – |
| O=C(CNC(=O)c1cccs1)NCC(=O)OCc1ccc(Cl)cc1Cl | – | 5.01 µM (active) |
| CC1=NN(c2ccc(S(=O)(=O)O)cc2)C(=O)/C1=C\c1ccc(Cl)cc1 | -11.1% [at 11.4 µM] (inactive) | – |

| Compound | activity, negative = inhibition | AC50 |
| --- | --- | --- |
| O=C1CN=C(Nc2ccc(Cl)cc2)N1c1ccccc1 | – | 11.2 µM (active) |
| O=C1C(Cl)=C(Nc2ccc(S(=O)(=O)Nc3ccccn3)cc2)C(=O)c2ccccc21 | – | 0.794 µM (active) |
| C=CCOc1c2ccc(C(=O)NC3CCCc4ccccc43)cc2nn1C (stereo not drawn) | -27.6% (inactive) | – |
| CNC(=O)[C@@H]1O[C@@H](n2cnc3c(NCc4cccc(I)c4)ncnc32)[C@H](O)[C@@H]1O | 22.5% (inactive) | – |
| Nc1nc(Cl)nc2c1ncn2[C@@H]1O[C@@H](CO)[C@@H](O)[C@H]1O | -18.4% (inactive) | – |
| Cc1ccc(NC(=O)CN2C(=O)S/C(=C\c3cccn3C)C2=O)cc1 | -11.2% (inactive) | – |
| Cc1cc(C)c(NC(=O)CS(=O)CC(=O)NCCCc2ccccc2)c(C)c1 (stereo not drawn) | -9.86% (inactive) | – |
| CCOC(=O)c1[nH]c(C(=O)O)c(CCN(CC)CC)c1C | 7.09% (inactive) | – |
| Cc1ccc(S(=O)(=O)Nc2nc(C)c(NC(=O)Nc3ccc(Cl)cc3Cl)s2)cc1 | – | 14.1 µM (active) |
| C=CCNc1cnn(-c2ccc(C)cc2)c(=O)c1Cl | – | 11.2 µM (active) |
| Cc1ccccc1-c1cc(Nc2ccccc2)ncn1 | – | 3.16 µM (active) |
| COC(=O)c1cc2c(ccn2-c2ccc(F)cc2)n1C(C)C | – | 2 µM (active) |
| CC(C)CN1CCC2(CC1)CCN(C(=O)c1ccncc1)CC2 | -12.2% (inactive) | – |
| CCOC(=O)CCc1c(C)nc2ncnn2c1C | -27.2% (inactive) | – |
| Nc1nc(Br)c2c(F)cccc2c1-c1ccc(Cl)cc1 | – | 1.26 µM (active) |
| N[C@H](CCC(=O)NCS(=O)(=O)O)C(=O)O | -6.82% (inactive) | – |
| CNS(=O)(=O)c1ccccc1C(=N)c1ccccc1 | -10% [at 11.4 µM] (inactive) | – |
| Cc1cccc(CNc2ncnc3ccc(-c4ccoc4)cc23)c1 | – | 7.94 µM (active) |
| CCCS(=O)(=O)N1CCCC(C(=O)NCCN2CCOCC2)C1 (stereo not drawn) | 14.8% (inactive) | – |
| CCCc1cc2c(cc1NC(=O)c1ccccc1Cl)OCO2 | – | 0.398 µM (active) |
| COc1cc(OC)c2c(c1)C(=O)c1cc(OC)cc(OC)c1C2=O | -6.51% (inactive) | – |
